Compounds without any hit were thinned out: in the full panel of roughly 79,000, 15% have a hit. Values without a mark were called inactive. Calls of active or inactive are those of the source. No stated cut-off is given here; in the data, active means growth inhibition above about 70%; inactive means the rest.
Columns and labels:
[1] = NCI Yeast Anticancer Drug Screen. Data for the rad52 strain (AID 147);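 further: 0% = growth of vehicle-treated control cultures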; details: S. cerevisiae rad52 mutant growth inhibition, hits give high values
Summary of the method: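 Here a repair-compromised yeast strain receives each compound; its growth is then quantified and normalised to vehicle-only controls.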

[2] = NCI Yeast Anticancer Drug Screen. Data for the wt1 strain (AID 149);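 further: 0% = growth of vehicle-treated wt1 cultures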; details: S. cerevisiae wt1 strain (SPY 50644) growth inhibition, hits give high values
Summary of the method: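 Readout: yeast growth inhibition, normalised to vehicle controls, in the wt1 strain exposed to test compounds.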

[3] = NCI Yeast Anticancer Drug Screen. Data for the rad50EPP+ strain (AID 151);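 further: 0% = growth of vehicle-treated control cultures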; details: S. cerevisiae rad50 mutant strain, hits give high values
Summary of the method: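 Read-out is yeast growth inhibition relative to vehicle; cells used were the rad50EPP+ strain.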

[4] = NCI Yeast Anticancer Drug Screen. Data for the mgt1 strain (AID 153); details: S. cerevisiae mgt1 mutant growth inhibition, hits give high values
Summary of the method: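 Measured: inhibition of mgt1 yeast growth by compound, normalized to vehicle-treated cultures.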

[5] = NCI Yeast Anticancer Drug Screen. Data for the rad50 strain (AID 155);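 further: 0% = growth of vehicle-only cultures of the same strain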; details: S. cerevisiae rad50 strain growth inhibition, hits give high values
Summary of the method: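 Compounds were tested on a yeast strain with an engineered DNA damage repair alteration; the reported value is growth inhibition normalised to vehicle treatment.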

[6] = NCI Yeast Anticancer Drug Screen. Data for the mec2-1 strain (AID 157); details: S. cerevisiae mec2-1 strain, hits give high values
Summary of the method: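 Using mec2-1 yeast: add compound, measure growth, express inhibition versus vehicle-treated cultures.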

[7] = NCI Yeast Anticancer Drug Screen. Data for the rad14 strain (AID 159);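 further: 0% = growth of vehicle-treated control cultures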; details: S. cerevisiae rad14 strain growth inhibition, hits give high values
Summary of the method: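 Compound-treated yeast with a defined DNA-repair lesion; growth inhibition normalised to vehicle-treated cultures.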

[8] = NCI Yeast Anticancer Drug Screen. Data for the sgs1 mgt1 strain (AID 161);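 further: 0% = growth of cultures given vehicle only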; details: S. cerevisiae sgs1 mgt1 strain, hits give high values
Summary of the method: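 Percent growth inhibition was derived by comparing compound-exposed mutant yeast with vehicle-exposed cultures. The strain carries alterations in DNA damage repair.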

[9] = NCI Yeast Anticancer Drug Screen. Data for the CLN2oe strain (AID 163);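 further: 0% = growth of vehicle-only control cultures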; details: S. cerevisiae CLN2oe strain, hits give high values
Summary of the method: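 Whole-cell yeast growth assay. A strain engineered for altered cell-cycle control received compound, and inhibition relative to vehicle-treated cultures was recorded.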

[10] = NCI Yeast Anticancer Drug Screen. Data for the cln2 rad14 strain (AID 165);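 further: 0% = growth equal to vehicle treated cultures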; details: S. cerevisiae cln2 rad14 strain, hits give high values
Summary of the method: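 Yeast strain cln2 rad14, bearing defects in cell cycle control and DNA repair, serves as the test system; values reflect growth inhibition compared with vehicle.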

[11] = NCI Yeast Anticancer Drug Screen. Data for the bub3 strain (AID 167); details: S. cerevisiae bub3 mutant strain, hits give high values
Summary of the method: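 Growth of a checkpoint-deficient yeast mutant is measured after compound exposure. Values represent inhibition relative to vehicle.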

[12] = NCI Yeast Anticancer Drug Screen. Data for the wt2 strain (AID 169);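 further: 0% = growth of vehicle-treated yeast cultures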; details: S. cerevisiae wt2 strain growth inhibition, hits give high values
Summary of the method: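 Treated yeast vs. vehicle-treated yeast: growth inhibition determined.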

[13] = NCI Yeast Anticancer Drug Screen. Data for the mlh1 strain (AID 171);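 further: 0% = growth of vehicle-treated control cultures of the same strain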; details: S. cerevisiae mlh1 strain growth inhibition, hits give high values
Summary of the method: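 A yeast strain with a defined genetic lesion serves as the test organism. Cultures receive compound or vehicle, and growth is measured.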

[14] = NCI Yeast Anticancer Drug Screen. Data for the mlh1 rad18 strain (AID 175); details: S. cerevisiae mlh1 rad18 strain growth inhibition, hits give high values
Summary of the method: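 Steps: expose repair-defective yeast to compound; measure growth; express inhibition against vehicle-treated controls.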

[15] = NCI Yeast Anticancer Drug Screen. Data for the rad18 strain (AID 177); details: S. cerevisiae rad18 mutant growth inhibition, hits give high values
Summary of the method: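 Measured value is growth inhibition of a yeast strain bearing a DNA repair alteration, referenced to vehicle-treated cells.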

[16] = at 5.0 µM (retest, dose inferred, filed as 0.5)
[17] = at 50.0 µM (retest, dose inferred, filed as 5.0)

Cc1ccc(NC(=O)CCC(=O)C(C)C(=O)c2ccccc2)c(C)c1 (stereo unspecified)
growth inhibition ([1]; at 1.2 µM): 1% | growth inhibition ([1]; at 3.7 µM): 1% | growth inhibition ([1]; at 11.0 µM): 3% | growth inhibition ([1]; at 33.0 µM): 1% | growth inhibition ([1]; at 100.0 µM): -1% | growth inhibition ([2]; at 1.2 µM): -1% | growth inhibition ([2]; at 3.7 µM): -1% | growth inhibition ([2]; at 11.0 µM): -1% | growth inhibition ([2]; at 33.0 µM): -1% | growth inhibition ([2]; at 100.0 µM): -3% | growth inhibition ([3]; at 1.2 µM): -2% | growth inhibition ([3]; at 3.7 µM): 0% | growth inhibition ([3]; at 11.0 µM): 1% | growth inhibition ([3]; at 33.0 µM): 0% | growth inhibition ([3]; at 100.0 µM): 5% | growth inhibition ([4]; at 1.2 µM): 0% | growth inhibition ([4]; at 3.7 µM): 5% | growth inhibition ([4]; at 11.0 µM): 1% | growth inhibition ([4]; at 33.0 µM): 0% | growth inhibition ([4]; at 100.0 µM): -5% | growth inhibition ([5]; at 1.2 µM): 1% | growth inhibition ([5]; at 3.7 µM): -6% | growth inhibition [5, 16]: 91% (active) | growth inhibition ([5]; at 11.0 µM): 3% | growth inhibition ([5]; at 33.0 µM): 3% | growth inhibition [5, 17]: 92% (active) | growth inhibition ([5]; at 50.0 µM): -41.7% | growth inhibition ([5]; at 100.0 µM): -1% | growth inhibition ([6]; at 1.2 µM): -3% | growth inhibition ([6]; at 3.7 µM): -5% | growth inhibition [6, 16]: 12% | growth inhibition ([6]; at 11.0 µM): 1% | growth inhibition ([6]; at 33.0 µM): -2% | growth inhibition [6, 17]: 39% | growth inhibition ([6]; at 50.0 µM): -1.6% | growth inhibition ([6]; at 100.0 µM): -3% | growth inhibition ([7]; at 1.2 µM): 0% | growth inhibition ([7]; at 3.7 µM): 2% | growth inhibition ([7]; at 11.0 µM): 1% | growth inhibition ([7]; at 33.0 µM): 2% | growth inhibition ([7]; at 100.0 µM): 2% | growth inhibition [8, 16]: 5% | growth inhibition [8, 17]: 9% | growth inhibition ([8]; at 50.0 µM): 11.1% | growth inhibition ([9]; at 1.2 µM): -1% | growth inhibition ([9]; at 3.7 µM): 1% | growth inhibition ([9]; at 11.0 µM): 5% | growth inhibition ([9]; at 33.0 µM): 1% | growth inhibition ([9]; at 100.0 µM): 0% | growth inhibition [10, 16]: -3% | growth inhibition [10, 17]: 11% | growth inhibition ([10]; at 50.0 µM): -12.9% | growth inhibition ([11]; at 1.2 µM): -1% | growth inhibition ([11]; at 3.7 µM): -2% | growth inhibition [11, 16]: -15% | growth inhibition ([11]; at 11.0 µM): -2% | growth inhibition ([11]; at 33.0 µM): -5% | growth inhibition [11, 17]: -10% | growth inhibition ([11]; at 50.0 µM): 0.65% | growth inhibition ([11]; at 100.0 µM): -5% | growth inhibition ([12]; at 1.2 µM): -2% | growth inhibition ([12]; at 3.7 µM): -1% | growth inhibition ([12]; at 11.0 µM): -1% | growth inhibition ([12]; at 33.0 µM): -2% | growth inhibition ([12]; at 100.0 µM): -4% | growth inhibition ([13]; at 1.2 µM): -2% | growth inhibition ([13]; at 3.7 µM): -1% | growth inhibition ([13]; at 11.0 µM): -1% | growth inhibition ([13]; at 33.0 µM): -1% | growth inhibition ([13]; at 100.0 µM): 0% | growth inhibition [14, 16]: 6% | growth inhibition [14, 17]: 3% | growth inhibition ([14]; at 50.0 µM): 6.15%

O=C(c1ccccc1)[C@H]1Nc2ccc(Cl)cc2[C@H]2OCCC[C@@H]12
growth inhibition ([1]; at 1.2 µM): -16% | growth inhibition ([1]; at 3.7 µM): -40% | growth inhibition ([1]; at 11.0 µM): -19% | growth inhibition ([1]; at 33.0 µM): 22% | growth inhibition ([1]; at 100.0 µM): 86% (active) | growth inhibition ([2]; at 1.2 µM): -7% | growth inhibition ([2]; at 3.7 µM): -6% | growth inhibition ([2]; at 11.0 µM): -2% | growth inhibition ([2]; at 33.0 µM): 24% | growth inhibition ([2]; at 100.0 µM): 88% (active) | growth inhibition ([3]; at 1.2 µM): -16% | growth inhibition ([3]; at 3.7 µM): -20% | growth inhibition ([3]; at 11.0 µM): -25% | growth inhibition ([3]; at 33.0 µM): -2% | growth inhibition ([3]; at 100.0 µM): 14% | growth inhibition ([4]; at 1.2 µM): -19% | growth inhibition ([4]; at 3.7 µM): -23% | growth inhibition ([4]; at 11.0 µM): -39% | growth inhibition ([4]; at 33.0 µM): 32% | growth inhibition ([4]; at 100.0 µM): 88% (active) | growth inhibition ([5]; at 1.2 µM): -2% | growth inhibition ([5]; at 3.7 µM): -2% | growth inhibition [5, 16]: 7% | growth inhibition ([5]; at 11.0 µM): -6% | growth inhibition ([5]; at 33.0 µM): 33% | growth inhibition [5, 17]: 4% | growth inhibition ([5]; at 50.0 µM): 67.2% | growth inhibition ([5]; at 100.0 µM): 91% (active) | growth inhibition ([6]; at 1.2 µM): -23% | growth inhibition ([6]; at 3.7 µM): -25% | growth inhibition [6, 16]: -13% | growth inhibition ([6]; at 11.0 µM): -25% | growth inhibition ([6]; at 33.0 µM): -6% | growth inhibition [6, 17]: 49% | growth inhibition ([6]; at 50.0 µM): 12.9% | growth inhibition ([6]; at 100.0 µM): 90% (active) | growth inhibition ([7]; at 1.2 µM): -40% | growth inhibition ([7]; at 3.7 µM): -23% | growth inhibition ([7]; at 11.0 µM): -41% | growth inhibition ([7]; at 33.0 µM): 31% | growth inhibition ([7]; at 100.0 µM): 83% (active) | growth inhibition [8, 16]: -18% | growth inhibition [8, 17]: 33% | growth inhibition ([8]; at 50.0 µM): 40.5% | growth inhibition ([9]; at 1.2 µM): -14% | growth inhibition ([9]; at 3.7 µM): 2% | growth inhibition ([9]; at 11.0 µM): -10% | growth inhibition ([9]; at 33.0 µM): 23% | growth inhibition ([9]; at 100.0 µM): 85% (active) | growth inhibition [10, 16]: 33% | growth inhibition [10, 17]: 44% | growth inhibition ([10]; at 50.0 µM): 32.6% | growth inhibition ([11]; at 1.2 µM): -22% | growth inhibition ([11]; at 3.7 µM): -7% | growth inhibition [11, 16]: 12% | growth inhibition ([11]; at 11.0 µM): 34% | growth inhibition ([11]; at 33.0 µM): 86% (active) | growth inhibition [11, 17]: 93% (active) | growth inhibition ([11]; at 50.0 µM): 82.5% (active) | growth inhibition ([11]; at 100.0 µM): 95% (active) | growth inhibition ([12]; at 1.2 µM): -15% | growth inhibition ([12]; at 3.7 µM): -15% | growth inhibition ([12]; at 11.0 µM): -16% | growth inhibition ([12]; at 33.0 µM): 17% | growth inhibition ([12]; at 100.0 µM): 81% (active) | growth inhibition ([13]; at 1.2 µM): -19% | growth inhibition ([13]; at 3.7 µM): -31% | growth inhibition ([13]; at 11.0 µM): -34% | growth inhibition ([13]; at 33.0 µM): 32% | growth inhibition ([13]; at 100.0 µM): 91% (active) | growth inhibition [14, 16]: -24% | growth inhibition [14, 17]: 1% | growth inhibition ([14]; at 50.0 µM): 25.9% | growth inhibition ([15]; at 1.2 µM): -13% | growth inhibition ([15]; at 3.7 µM): -11% | growth inhibition ([15]; at 11.0 µM): -10% | growth inhibition ([15]; at 33.0 µM): 31% | growth inhibition ([15]; at 100.0 µM): 92% (active)

Source: PubChem BioAssay (NCI)
